TDP1 cell CPT – growth inhibition of DT40 Tdp1-/-;hTDP1 cells with camptothecin (screen for TDP1 inhibitors); chicken DT40 Tdp1-/-;hTDP1 cells + 20 nM CPT, ATP luminescence, 48 h; Potency, µM (highest dose often 46.2 µM), actives largely listed as inhibitors; actives 12% (n = 420,000); AID 686979; note: nearly all actives have a fitted effect of over 55% in size
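Cell growth measured by CellTiter-Glo luminescence after a minimum 48 h, 37 C compound exposure with 20 nM CPT in Tdp1-knockout DT40 cells stably expressing hTDP1, seeded 400/well; qHTS titration format.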
HepG2 tox – HepG2 cytotoxicity, counter-screen for TGF-b inhibitors; HepG2 CAGA-GFP viability, ATP luminescence, 18 h; Potency, µM (doses to about 46.1 µM), actives largely listed as cytotoxic; actives 0.76% (n = 410,000); AID 588856
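HepG2 CAGA-GFP cells (1000/well, DMEM with 1% FBS) received compound, then TGF-beta at 500 pg/mL final, and were incubated 18 hours at 37 degrees C. Viability was read by CellTiter-Glo luminescence. Media-only wells were set as complete cell-killing and DMSO as no toxicity.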
TDP1 cell noCPT – qHTS for Inhibitors of human tyrosyl-DNA phosphodiesterase 1 (TDP1): qHTS in cells in absence of CPT; actives 15% (n = 420,000); AID 686978, 2013; DT40 Tdp1-/- hTDP1 cells, no CPT, ATP luminescence, 48 h; Potency, µM (series often up to 46.2 µM), most hits filed as inhibitors; note: nearly all actives have a fitted effect of over 55% in size
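Luminescent ATP content (CellTiter-Glo) served as the growth readout. Knockout chicken DT40 cells expressing human TDP1 were exposed to compounds without camptothecin for a minimum 48 hr at 37 °C.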
ATXN viability – cell viability loss in ATXN counter-screen; S2 cells (HEK-293 line with an ATXN2-luciferase reporter) viability, CellTiter-Fluor protease fluorescence, 24 h; Potency, µM (doses to about 56.7 µM), hits mostly cytotoxic; actives 0.49% (n = 400,000); note: nearly all actives have a fitted effect of over 40% in size
ATXN2 expr inh – reduces ATXN2 reporter expression in HEK-293 cells; HEK-293 ATXN2-luciferase reporter, luminescence, 24 h; Potency, µM (highest dose often 57 µM), usual class: inhibitors; actives 0.72% (n = 360,000); AID 1745845; note: nearly all actives have a fitted effect of over 55% in size
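ATXN2-luciferase reporter cells (luciferase flanked by upstream and downstream ATXN2 gene portions) were treated 24 h at 37 °C with compounds at up to 57 uM. SteadyGlo luminescence gave expression; GF-AFC fluorescence gave viability.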
TGFb SMAD3 inh – blocks TGF-b signaling; actives 1.2% (n = 410,000); HepG2 CAGA-GFP TGF-b/SMAD3 reporter, GFP fluorescence, 18 h; TGF-beta stimulated, 500 pg/mL final; AID 588855; Potency, µM (series often up to 46.1 µM), actives largely listed as inhibitors; note: nearly all actives have a fitted effect of over 65% in size
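GFP signal (ex488/em500-530) from TGF-beta-stimulated HEPG2 CAGA-GFP cells, 500 pg/mL final, 18 h at 37 degrees C in DMEM plus 1% FBS, normalized to unstimulated and DMSO-stimulated controls.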
Numbers stand for hits; – = inactive; ? = inconclusive; · = no result shown; [ ] = remark or other dose. Rows were chosen to be rich in hits. Some 17% of all compounds tested hit in one or more screens of this group. Calls come from the whole dose curve; as a rule, active = well fitted curve in the direction sought with a large enough effect; inconclusive = small, poorly fitted or top-dose-only effect, or another doubt; inactive = no such curve, though single readings can be large; an effect the other way counts as inactive or inconclusive.

SMILES	TDP1 cell CPT	HepG2 tox	TDP1 cell noCPT	ATXN viability	ATXN2 expr inh	TGFb SMAD3 inh
CCOC(=O)c1cc(-c2ccc(OC)cc2)n(CCC(=O)Nc2ccc(OC)cc2OC)c1C	21µM	–	21µM	·	·	–
Cc1cc(C)c(S(C)(=O)=O)c(Oc2ccc(C(C)(C)C)cc2)n1	–	–	–	–	–	–
COC(=O)c1ccccc1-n1cc2c(c1-c1cccc(C)c1)c(=O)n(C)c(=O)n2C	10µM	–	7.3µM	·	·	?
COc1ccc2c(c1)C(=NNc1ccc(C(=O)O)cc1)c1cc(OC)ccc1-2	?	–	23.1µM	·	·	–
CC(C)c1ccc(Nc2nc(Cl)nc(Cl)n2)cc1	–	–	?	–	·	–
Cc1ccc2sc(N(CCN(C)C)C(=O)c3ccc(S(=O)(=O)N4CC(C)OC(C)C4)cc3)nc2c1C (stereo not given)	?	–	–	–	–	–
O=C(COC(=O)COc1ccccc1)Nc1ncc([N+](=O)[O-])s1	23µM	–	?	–	–	–
COc1ccc(OCc2cc(C(=O)N3CCC(OC)CC3)no2)c2ccccc12	23µM	–	15µM	–	–	–
O=c1[nH]c2ccccc2c(O)c1O	8.2µM	–	5.8µM	–	–	–
CN(C(=O)CN1CCN(c2ccc([N+](=O)[O-])cn2)CC1)c1ccccc1	–	–	?	?	·	–
COC(=O)[C@]12CCCCC=C1N(CCc1ccc(OC)c(OC)c1)C(=O)[C@H](CC(=O)NCCc1ccccc1OC)C2	?	·	18µM	·	·	·
CCCCN1CC(COCc2ccccc2)Oc2ccccc2S1(=O)=O (stereo not given)	?	–	23µM	–	–	?
Cc1cc(OCCCn2cnc3ccccc3c2=O)ccc1[N+](=O)[O-]	?	–	?	–	–	–
Cc1ccc(-c2cc3ncc(C(=O)c4cc([N+](=O)[O-])ccc4O)cn3n2)cc1	?	–	2.3µM	–	–	?
O=c1[nH]nnc2cc(Cl)ccc12	–	–	–	–	–	–
CS(=O)(=O)c1ccc(Sc2nc3ccccc3[nH]2)c([N+](=O)[O-])c1	?	–	?	–	–	?
Cc1ccc(C)c(NC(=O)C(Sc2nnc(-c3cccs3)o2)c2ccccc2)c1 (stereo not given)	–	–	–	–	–	–
CCCS(=O)(=O)NCCc1cc2c(C)ccc(C)c2[nH]c1=O	–	–	–	–	–	–
COc1ccc(NC(=O)CSc2ccc3nc(-c4ccccc4)cn3n2)c(OC)c1	12µM	–	9.2µM	?	–	?
Cc1ccc(NC(=O)Nc2cccnc2)cc1Cl	?	–	–	–	–	–
Cc1ccc(CSCc2ccc(C(=O)NC3CCCC3)o2)cc1	–	–	–	–	–	–
C/C(=N\Nc1cc(N2CCOCC2)nc(C)n1)c1cccc([N+](=O)[O-])c1	16µM	–	10µM	–	?	–
COc1ccc2[nH]cc(CCNC(=O)c3cnn(-c4ccccc4Cl)c3C3CCN(C(=O)OC(C)(C)C)CC3)c2c1	13µM	–	10µM	·	·	?
Cc1cc(C)nc(NC(=NCCc2c[nH]c3ccccc23)NC(=O)Nc2ccc(Cl)c(Cl)c2)n1	14.6µM	–	13µM	–	–	–
CCOC(=O)N1CCC(N2CCCC(C(=O)c3cc(C)c(OC)c(C)c3)C2)CC1 (stereo not given)	–	–	–	–	–	–
SMILES	TDP1 cell CPT	HepG2 tox	TDP1 cell noCPT	ATXN viability	ATXN2 expr inh	TGFb SMAD3 inh
COc1ccc(Cn2c(SC)nc3ccccc32)cc1[N+](=O)[O-]	–	–	–	–	–	?
COc1ccc(CCN=CC2=C(O)CCCC2=O)cc1OC	–	–	–	–	–	–
COC(=O)c1cc(C(=O)Nc2ccc(S(N)(=O)=O)cc2)cc([N+](=O)[O-])c1	–	–	–	–	–	–
COc1ccc(C(CNC(=O)c2cccc(S(=O)(=O)N3CCCCC3)c2)N2CCCC2)cc1 (stereo not given)	–	–	–	–	–	–
O=C(Nc1cccc(Cl)c1)c1cccc(Oc2ccc([N+](=O)[O-])cc2Cl)c1	?	–	?	?	·	16µM
Cc1cc(C)c2c(=O)n3c(nc2c1)C(C)NC(=O)c1cccnc1-3 (stereo not given)	–	–	–	?	–	–
CN(Cc1ncc[nH]1)Cc1cn(-c2ccccc2)nc1-c1ccc2c(c1)OCO2	?	–	–	?	–	–
COc1cccc(/C=C/C(=O)NNC(=O)c2ccncc2)c1OC	–	–	–	–	·	–
Cc1cc(F)ccc1-c1cc(C(=O)NCC2CCCCC2)[nH]n1	21µM	–	?	–	–	?
CC1CCCN(CC(O)CN)C1 (stereo not given)	–	–	–	?	–	–
CNC(=S)Nc1ccc(N2CCN(c3ccc(C(F)(F)F)cn3)CC2)nc1	?	–	26µM	–	?	–
Cc1[nH]c(-c2ccc(F)cc2)cc1C(=O)N1CCN(c2ccccc2)CC1	?	–	?	–	?	?
COC(=O)[C@@](C)(O)C1(C(=O)SC(C)(C)C)CC1	–	–	–	–	–	–
COc1cc(OC)cc(-c2c(-c3cccs3)c3cc(-c4ccn[nH]4)ccc3n2C)c1	?	–	16µM	?	?	16µM
O=C(CN1CCCc2ccccc21)Nc1cccc(S(=O)(=O)N2CCCC2)c1	?	–	?	–	·	?
CN(C)C(=O)c1c(C(F)(F)F)nn(C)c1Cl	–	–	–	?	?	–
COc1ccc(C(=O)N2CCC(c3ccccc3)CC2)c(OC)c1OC	–	–	–	–	·	–
OCCCNc1nc(-c2ccccc2)c2cc(Br)ccc2n1	?	–	?	–	–	–
COc1cc(CNC(C)C23CC4CC(CC(C4)C2)C3)cc(OC)c1OC (stereo not given)	?	–	?	–	–	–
C=C1CC2(OC1=O)c1ccccc1CCc1ccccc12	4.6µM	14µM	2.9µM	·	6µM	8.9µM
CSCc1cc(N2CCOCC2)nc(SCc2ccc(Cl)c(Cl)c2)n1	21µM	–	–	–	–	–
CC(=O)OCCCNc1cc(SCc2ccco2)c2nonc2c1[N+](=O)[O-]	20.6µM	–	?	–	–	?
O=C(CN(Cc1cccs1)C(=O)CNC(=O)c1ccco1)NC1CCCCC1	–	–	–	–	–	–

Screens as filed in PubChem.
